A selection: hits, their analogues and other compounds. The true share with any hit is near 1%.
RECQ1 inh-1: blocks DNA unwinding by human RECQ1. P46063. Potency, µM (top dose mostly 57.3 µM), for the others: at the top dose activity, negative = inhibition, most hits filed as inhibitors. 240,000 tested, 0.54% active. RECQ1 DNA unwinding, red fluorescence kinetic read. AID 2549;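 also: plate controls were vehicle for no effect and no enzyme for full effect; nearly all actives have a fitted effect of over 30% in size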
Target sequence (P46063 whole entry, looked up): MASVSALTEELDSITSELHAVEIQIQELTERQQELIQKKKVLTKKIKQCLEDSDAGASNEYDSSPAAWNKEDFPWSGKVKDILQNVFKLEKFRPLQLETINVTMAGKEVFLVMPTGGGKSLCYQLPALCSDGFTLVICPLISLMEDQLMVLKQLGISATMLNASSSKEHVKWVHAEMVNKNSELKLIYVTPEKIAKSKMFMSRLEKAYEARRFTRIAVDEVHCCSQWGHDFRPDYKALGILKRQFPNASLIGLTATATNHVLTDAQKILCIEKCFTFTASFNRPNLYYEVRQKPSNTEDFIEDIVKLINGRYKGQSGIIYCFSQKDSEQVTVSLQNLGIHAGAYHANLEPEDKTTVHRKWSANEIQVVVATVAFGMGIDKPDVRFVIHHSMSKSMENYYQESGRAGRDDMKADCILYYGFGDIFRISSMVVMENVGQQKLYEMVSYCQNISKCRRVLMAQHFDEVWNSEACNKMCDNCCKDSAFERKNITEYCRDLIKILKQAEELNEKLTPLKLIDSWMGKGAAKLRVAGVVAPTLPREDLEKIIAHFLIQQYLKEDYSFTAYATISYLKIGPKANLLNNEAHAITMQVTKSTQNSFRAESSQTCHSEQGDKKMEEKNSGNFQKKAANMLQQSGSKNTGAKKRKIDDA
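RECQ1T1 50 nM; forked duplex (20 bp + 30-nt ss tails) 200 nM, ATP 2 mM final; pH 8.0, 2 mM MgCl2, 2.5 ug/ml poly(dI-dC); 15 min compound preincubation; discontinuous kinetic read over 2 h at RT.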
FEN1 inh: human FEN1 inhibition | P39748 | Recombinant FEN1 flap cleavage, fluorescence, 15 min | Potency, µM (series often up to 114 µM), for inactives: at the top dose activity change, negative = inhibition, hits mostly inhibitors | 390,000 tested, 0.35% active | AID 588795; also: nearly all actives have a fitted effect of over 65% in size
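Enzyme 10 nM, 15 min RT preincubation with compound; start with substrate 50 nM final; reads at 0 and 15 min; qHTS titration, four-parameter Hill fit.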
APE1 inh-1: APE1 (human) endonuclease inhibition; recombinant APE1, TAMRA/BHQ-2 abasic DNA cleavage fluorescence; Potency, µM (series often up to 65.8 µM), without a hit: at the top dose activity change, negative = inhibition, most hits filed as inhibitors; 350,000 tested, 0.35% active; P27695;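 also: plate controls were vehicle for no effect and reference inhibitor for full effect; nearly all actives have a fitted effect of over 55% in size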
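Enzyme (0.75 nM final) and test compound are incubated 15 min at room temperature before adding 50 nM quenched THF abasic-site duplex. Cleavage dequenches TAMRA, followed at 525/598 nm over three reads one minute apart.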
WRN helicase inh: inhibitors of human WRN helicase; Q14191; WRN helicase unwinding, fluorescent forked duplex, kinetic; Potency, µM (series often up to 114 µM), for inactives: top-dose activity change, negative = inhibition, hits mostly inhibitors; 360,000 tested, 0.46% active; AID 651768; also: nearly all actives have a fitted effect of over 55% in size
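Fluorescence dequenching readout, ex 525 nm/em 598 nm, kinetic mode: forked duplex DNA (100 nM final) with adjacent fluorophore and quencher unwound by WRN (20 nM final) with 2 mM ATP. Compound preincubation 15 min, room temperature.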
BLM inh: inhibitors of human Bloom syndrome helicase BLM. AID 2528. 350,000 tested, 0.2% active. recombinant BLM DNA unwinding, fluorescence dequenching. Potency, µM (highest dose often 56.1 µM), without a hit: at the top dose activity change, negative = inhibition, most hits filed as inhibitors;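 also: plate controls were vehicle for no effect and no enzyme for full effect; nearly all actives have a fitted effect of over 35% in size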
L3MBTL1 inh: inhibitors of human L3MBTL1; AlphaScreen L3MBTL1–H3K9me1 peptide binding; 230,000 tested, 0.66% active; AID 485360; Potency, µM (series often up to 57.1 µM), without a hit: at the highest dose activity, negative = inhibition, usual class: inhibitors; Q9Y468; also: nearly all actives have a fitted effect of over 60% in size
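L3MBTL1 (50 nM) pre-complexed 30 min with biotinylated H3(1-15)K9me1 peptide (75 nM), then compounds added for 30 min at room temperature; AlphaScreen streptavidin donor/nickel chelate acceptor beads (10 ug/mL final) read after 30 min dark incubation.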
APE1 dye cs: DNA dye displacement counter-screen activity; shares compounds with APE1 inh-1; DNA fluorescent dye displacement counterscreen, fluorescence; Potency, µM (titrated, usually from 28.5 µM), inactives show top-dose activity change, negative = inhibition, usual class: inhibitors; 480 tested, 7% active;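 also: loss of thiazole orange fluorescence as the dye is displaced from duplex DNA; 0% = ThO with dsDNA and no compound and -100% = ThO without dsDNA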
Endo IV inh: blocks E. coli endonuclease IV DNA cleavage. shares compounds with APE1 inh-1. E. coli Endo IV, fluorogenic AP-site DNA cleavage. Potency, µM (titrated, usually from 27.1 µM), without a hit: at the top dose activity change, negative = inhibition, actives largely listed as inhibitors. 560 tested, 4% active. AID 2565;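 also: plate controls were uninhibited enzyme wells for no effect and no enzyme buffer wells for full effect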
APE1 inh-2: APE1 (human) endonuclease inhibition, confirmation; shares compounds with APE1 inh-1; purified APE1, fluorogenic abasic-site DNA cleavage; Potency, µM (doses to about 57.1 µM), inactives show at the highest dose activity change, negative = inhibition, actives largely listed as inhibitors; 750 tested, 44% active; also: nearly all actives have a fitted effect of over 30% in size
APE1 FP inh: APE1 (human) DNA binding inhibition, fluorescence polarization; AID 2573; APE1 binding to TAMRA-labelled double-stranded DNA, fluorescence polarization displacement; shares compounds with APE1 inh-1; 480 tested, 7% active; Potency, µM (series often up to 28.5 µM), for the others: at the highest dose activity, negative = inhibition, most hits filed as inhibitors
RECQ1 conf: confirmation of human RECQ1 helicase inhibitors; shares compounds with RECQ1 inh-1; RECQ1 helicase DNA unwinding, fluorescence; Potency, µM (doses to about 229 µM), for the others: at the highest dose activity change, negative = inhibition, most hits filed as inhibitors; 610 tested, 28% active; AID 2708; also: nearly all actives have a fitted effect of over 45% in size
RECQ1 ADP FP: displaces ADP in a fluorescence polarization counter-screen for RECQ1 hits; shares compounds with RECQ1 inh-1; 530 tested, 27% active; AID 2711; ADP fluorescence polarization displacement counterscreen; Potency, µM (series often up to 228 µM), for the others: at the top dose activity change, negative = inhibition, usual class: inhibitors; also: nearly all actives have a fitted effect of over 45% in size
RECQ1 inh-2: RECQ1 helicase inhibition confirmed, round 2; 1,100 tested, 15% active; Potency, µM (highest dose often 119 µM), without a hit: top-dose activity, negative = inhibition, actives largely listed as inhibitors; shares compounds with RECQ1 inh-1; recombinant RECQ1 DNA unwinding, red fluorescence; AID 504841; also: nearly all actives have a fitted effect of over 50% in size
Numbers without * were called inactive; i = inactive; ? = inconclusive; · = no result given; [ ] = another dose, or the depositor's remark. Calls follow the shape of the dose curve; as a rule, active = well fitted curve in the direction sought with a large enough effect; inconclusive = small, poorly fitted or top-dose-only effect, or another doubt; inactive = no such curve, though single readings can be large; an effect the other way counts as inactive or inconclusive. Unless noted, % is scaled to controls: 0 for no effect and ±100 for the full control effect; potency is read from the fitted curve at half-maximal effect.

SMILES	RECQ1 inh-1	FEN1 inh	APE1 inh-1	WRN helicase inh	BLM inh	L3MBTL1 inh	APE1 dye cs	Endo IV inh	APE1 inh-2	APE1 FP inh	RECQ1 inh-2	others
O=c1nc2s/c(=C\c3ccco3)c(=O)n2nc1Cc1ccc(F)cc1	22.4µM*	?	7.94µM*	50.1µM*	-15.6%	·	?	13.0%	7.08µM*	?	?	RECQ1 conf=56.2µM*;RECQ1 ADP FP=?
O=C1CC(=O)N(Cc2ccco2)C(=S)N1	11.2µM*	35.5µM*	11.2µM*	10µM*	?	·	3.2%	35.4%	35.5µM*	?	·	RECQ1 conf=15.8µM*;RECQ1 ADP FP=17.2%[91.9 µM]
O=c1c2sc3ccccc3c2n(Cc2cccc(F)c2)c(=O)n1CCc1ccccc1	·	14.2%	·	·	-5.6%	·	·	·	·	·	·
Cc1ccc(-c2cnn(-c3ccccc3)c2N)cc1	·	9.5%	24.5%	-6.0%	-4.4%	·	·	·	·	·	·
N=C1/C(=C\c2ccc(SCc3ccco3)o2)C(=O)N=C2SC=NN12	8.91µM*	?	3.16µM*	56.2µM*	-5.9%	-28.7%	14.6%	9.9%	?	4.1%	?
COc1ccc(C(=O)Nc2cccnc2)cc1	-5.7%	-9.4%	-7.1%	-0.7%	0.4%	·	·	·	·	·	·	RECQ1 conf=6.3%;RECQ1 ADP FP=?
O=C(c1cc(C(=O)c2ccco2)cc(C(=O)c2ccco2)c1)c1ccco1	35.5µM*	8.5%	31.6µM*	-17.2%	-19.5%	-8.5%	-7.4%	26.6%	?	-5.4%	-54.5%
CCN(CC)c1ccc(NC(=O)C2COc3ccc(OC)cc3C2)c(C)c1 (stereo not given)	·	36.4%	·	·	1.7%	·	·	·	·	·	·
C=CCn1c(NC(=O)c2ccco2)c(S(=O)(=O)c2ccccc2)c2nc3ccccc3nc21	-17.6%	·	10.5%	·	-8.5%	-12.2%	·	·	·	·	·
O=C1N/C(=C/c2ccsc2)C(=O)N1c1ccccc1	i	6.3%	5.9%	12.3%	4.4%	-3.0%	·	·	·	·	·
COc1cccc(C(C(=O)NCc2ccco2)N(C(=O)Cn2nnc3ccccc32)C2CC2)c1OC (stereo not given)	?	9.4%	0.0%	-0.9%[57.1 µM]	-0.6%	-4.8%	·	·	·	·	-10.6%
CC(=O)NC1=NC(=O)/C(=C/c2cc(C)n(-c3cccc(C(=O)O)c3)c2C)S1	?	50.1µM*	3.55µM*	44.7µM*	-4.3%	·	9.9%	-1.1%	4.47µM*	?	20µM*
